The values below come from PubChem BioAssay (EPA / NIEHS).

The structures appear in SMILES notation. Activity calls are given as the source filed them. The calls were made as follows: active = hit-call score of the fitted dose curve at least 0.9, where 1 is the maximum; inactive = score below 0.9.

The assay in a line: BSK_SAg_SRB: Viability Assessment in the BioMAP Diversity Plus: SAg Assay (AID 2283096).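 Also: cells read one day after compound addition; hits may be either gain or loss of signal compared with DMSO.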 The following applies: primary human HUVEC with PBMC. On the procedure:
BSK_SAg is a cell-based, multiplexed-readout assay that uses umbilical vein endothelium and peripheral blood mononuclear cells, a human vascular primary cell co-culture, with measurements taken at 24 hours after chemical dosing in a 96-well plate.BSK_SAg_SRB is an assay component measured in the BSK_SAg assay. It measures protein content, a form of viability reporter, as detected with absorbance signals by Sulforhodamine staining technology.Data from the assay component BSK_SAg_SRB was analyzed into 1 assay endpoint. This assay endpoint, BSK_SAg_SRB, was analyzed with bidirectional fitting relative to DMSO as the negative control and baseline of activity. Using a type of viability reporter, gain or loss-of-signal activity can be used to understand changes in the signaling. Furthermore, this assay endpoint can be referred to as a primary readout, because this assay has produced multiple assay endpoints where this one serves a signaling function. To generalize the intended target to other relatable targets, this assay endpoint is annotated to the cell morphology intended target family, where the subfamily is cell conformation.
The levels of cell surface (or secreted, indicated by the prefix "s") biomarker endpoints were measured by ELISA. Overt cytotoxicity to cells in confluent adherent cultures (all systems other than the BT system) was assessed by measuring total protein levels using sulforhodamine B (SRB) staining in parallel cultures at the time of biomarker measurements, indicated as SRB endpoints. For proliferation assays for adherent cell types, individual cell types are cultured at sub-confluence and relative cell numbers quantified by SRB staining at time points optimized for each system (48 h: 3C and CASM3C systems; 72 h: BT and HDF3CGF systems; 96 h: SAg system). SRB was performed by staining cells with 0.1% SRB after fixation with 10% TCA and reading wells at 560 nm.Viability and proliferation of PBMC (T cells) was quantified by Alamar Blue reduction for the SAg and BT systems. For PBMC viability (referred to as PBMC Cytotoxicity within the assay endpoint names), cells were plated (75,000/well in a 96-well plate) and then chemical samples added for 1 h before addition of activators, SEB and TSST-1 (20 ng/mL final concentration each). Cells were incubated for 90 h. Then, Alamar Blue (20 uL/well) (Invitrogen, Cat DAL1100) was added for 6 h, and the plates were read with a fluorescence microplate reader at 546/580 nm (excitation/emission). For PBMC proliferation, cells were plated and activated as above but incubated for only 16 h prior to addition of Alamar Blue. Plates were read after 6 h.
Regarding `CCNC(=O)NC(=O)C(C#N)=NOC`, the outcome was inactive.

For `CC1(C)CCC(=Cc2ccc(Cl)cc2)C1(O)Cn1cncn1` (stereo not given), the result was inactive.

On to `C=CCOC(=O)C(C)(C)OC(=O)c1cc(-n2c(=O)cc(C(F)(F)F)n(C)c2=O)ccc1Cl`, for which the result was inactive.

As for `CCOP(=S)(OCC)Oc1nc(Cl)n(C(C)C)n1`, the outcome was inactive.

For the molecule `CS(=O)(=O)c1ccc(C(=O)C2C(=O)CCCC2=O)c([N+](=O)[O-])c1`, the outcome was inactive.

As to `CCOc1nc(C(Cl)(Cl)Cl)ns1`, the outcome was inactive.

Take `CCCC(=NOCC)C1=C(O)CC(CC(C)SCC)CC1=O` (stereo not given): the outcome was inactive.

Take `CCOc1nc(F)cc2nc(S(=O)(=O)Nc3c(Cl)cccc3Cl)nn12`: the result was inactive.

On to `Nc1c(Cl)c(F)nc(OCC(=O)O)c1Cl`, for which the result was inactive.

`CCOC(=O)C(C)OC(=O)c1cc(Oc2ccc(C(F)(F)F)cc2Cl)ccc1[N+](=O)[O-]` (stereo not given): the AC50 was 14 µM (active).

As for `CC1(C)CON(Cc2ccccc2Cl)C1=O`, the outcome was inactive.

`O=C(Nc1ccccc1-c1ccc(Cl)cc1)c1cccnc1Cl`: the outcome was inactive.

For the molecule `CC1(C)C(C(=O)OC(C#N)c2cccc(Oc3ccccc3)c2)C1(C)C` (stereo not given), the AC50 was 7.56 µM (active).

For the molecule `OC(c1ccc(Cl)cc1)(c1ccc(Cl)cc1)C(Cl)(Cl)Cl`, the AC50 is 31.8 µM (active).

In the case of `CC1(C)C(C=C(Cl)Cl)C1C(=O)OC(C#N)c1cccc(Oc2ccccc2)c1` (stereo not given), the AC50 is 6.38 µM (active).

As for `C=C(C)CN(CC)c1c([N+](=O)[O-])cc(C(F)(F)F)cc1[N+](=O)[O-]`, the AC50 is 15.2 µM (active).

Consider `COP(=O)(OC)O/C(C)=C/C(=O)N(C)C`, for which the result was inactive.

Consider `CNC(=O)N(C)c1nnc(C(C)(C)C)s1`, for which the result was inactive.

As for `COP(=S)(OC)SCn1nnc2ccccc2c1=O`, the outcome was inactive.

For the molecule `COC(=O)NS(=O)(=O)c1ccc(N)cc1`, the result was inactive.

In the case of `CCCCOCN(C(=O)CCl)c1c(CC)cccc1CC`, the AC50 is 28.6 µM (active).

Consider `COC(=O)N(C(=O)N1CO[C@@]2(C(=O)OC)Cc3cc(Cl)ccc3C2=N1)c1ccc(OC(F)(F)F)cc1`, for which the AC50 is 5.59 µM (active).

For the molecule `CCOP(=O)(OCC)Oc1nc(Cl)c(Cl)cc1Cl`, the AC50 is 20 µM (active).

Turning to `CCCCC(O)(Cn1cncn1)c1ccc(Cl)cc1Cl` (stereo not given), the outcome was inactive.

Turning to `Cn1c(-c2ccccc2)cc(-c2ccccc2)[n+]1C`, the outcome was inactive.

Consider `COc1cc(Cl)c(OC)cc1Cl`, for which the result was inactive.

For the molecule `COCc1cnc(C2=NC(C)(C(C)C)C(=O)N2)c(C(=O)O)c1` (stereo not given), the outcome was inactive.

Consider `CCC(C)n1c(=O)[nH]c(C)c(Br)c1=O` (stereo not given), for which the outcome was inactive.

Turning to `O=c1n(Cl)c(=O)n(Cl)c(=O)n1Cl`, the outcome was inactive.

For the molecule `CCOc1cc(C(C)(C)C)ccc1C1COC(c2c(F)cccc2F)=N1` (stereo not given), the AC50 was 22.1 µM (active).

Turning to `Cc1nc(N(C)C)nc(OC(=O)N(C)C)c1C`, the result was inactive.

`N#Cc1c(Cl)cccc1Cl`: the outcome was inactive.

Regarding `CCSC(=O)N1CCCCCC1`, the outcome was inactive.

With `CC(C)(C)C(=O)C(Oc1ccc(Cl)cc1)n1cncn1` (stereo not given), the result was inactive.

For `COc1cc(OC)nc(NC(=O)NS(=O)(=O)c2ncccc2OCC(F)(F)F)n1`, the result was inactive.

In the case of `CN=C=S`, the outcome was inactive.

Consider `CC(C)NC(=O)N1CC(=O)N(c2cc(Cl)cc(Cl)c2)C1=O`, for which the result was inactive.

As for `Cc1ccc(N=CN(C)C=Nc2ccc(C)cc2C)c(C)c1`, the AC50 was 33.2 µM (active).

As to `O=C1C2CC=CCC2C(=O)N1SC(Cl)(Cl)Cl` (stereo not given), the outcome was inactive.

Consider `Nc1cnn(-c2ccccc2)c(=O)c1Cl`, for which the outcome was inactive.
